Experimental data from PubChem BioAssay AID743145 (Broad Institute, 2013).
Measured potencies and affinities stand elsewhere. Active and inactive are the calls of the source. How the calls were made is not given here.

assay: cytotoxicity in COV434 cells, dose response, cytotoxicity control for PAX8 inhibitor project, cell-based, plate reader, dry powder, SA7 (AID 743145); details: series mostly up to 35 µM

Structure (SMILES)	outcome
C[C@@H]1CN([C@@H](C)CO)S(=O)(=O)c2ccc(C#C[C@@H](C)O)cc2O[C@H]1CN(C)Cc1ccc(-c2ccccc2)cc1	inactive
O=C(CCS(=O)(=O)c1ccccc1)Nc1nc2ccc(F)cc2s1	inactive
N#C[C@@H]1[C@@H](c2ccc(-c3ccccc3F)cc2)[C@@H](CO)N1C(=O)C1CCC1	inactive
C[C@@H]1CN([C@H](C)CO)C(=O)CCCn2cc(nn2)CO[C@H]1CN(C)C(=O)Nc1ccc(-c2cccs2)cc1	inactive
COc1cccc(C#Cc2ccc([C@H]3[C@@H](C#N)N(C(=O)c4ccccn4)[C@@H]3CO)cc2)c1	inactive
COC(=O)[C@@]1(CCS(=O)(=O)c2ccccc2)N=C(c2ccc(OCCCO)cc2)O[C@H]1c1ccccc1	inactive
Cc1ccccc1OCC(=O)Nc1cccc(C(=O)O)c1	inactive
COc1ccc(S(=O)(=O)Nc2ccc3c(c2)CC(=O)N([C@@H](C)CO)C[C@@H](C)[C@@H](CN(C)Cc2ccc(-c4ccccc4)cc2)O3)cc1	inactive
COc1ccc(S(=O)(=O)Nc2ccc3c(c2)CC(=O)N([C@@H](C)CO)C[C@H](C)[C@@H](CN(C)Cc2ccc(C(F)(F)F)cc2)O3)cc1	inactive
O=C1/C(=C/c2cccc(Br)c2)SC(=S)N1CCC(=O)N(CCO)c1ccccc1	inactive
C[C@H](CO)N1C[C@H](C)[C@@H](CN(C)S(=O)(=O)c2ccc(-c3ccccc3)cc2)OCc2cn(nn2)CCCC1=O	inactive
COc1cccc(C#Cc2ccc([C@@H]3[C@@H](C#N)N(C(=O)C4CCCC4)[C@@H]3CO)cc2)c1	inactive
O=C(CN1C(=O)c2ccccc2S1(=O)=O)c1ccccc1Cl	inactive
C[C@H]1CN([C@@H](C)CO)C(=O)Cc2cc(NC(=O)NC3CCCCC3)ccc2O[C@@H]1CN(C)Cc1ccc(-c2ccccc2)cc1	inactive
COc1cccc(C#Cc2ccc([C@@H]3[C@@H](C#N)N(C(=O)C4CCCCC4)[C@H]3CO)cc2)c1	inactive
O=C(NCCc1ccccc1)c1ccc2c(c1)OCCCO2	inactive
COc1ccc(S(=O)(=O)N2CCCCN3[C@H](CO)[C@H](c4ccc(C#CC(C)C)cc4)[C@H]3C2)cc1	inactive
CC(=O)N1CCOc2ccc(S(=O)(=O)N3CCN(c4cccc(C(F)(F)F)c4)CC3)cc21	inactive
O=C(CN1C(=O)c2ccccc2S1(=O)=O)c1ccc(Cl)cc1Cl	inactive
C[C@H]1CN([C@@H](C)CO)C(=O)CCCn2nncc2CO[C@@H]1CN(C)C(=O)Nc1ccc(-c2cccs2)cc1	inactive
COc1cccc(-c2ccc([C@H]3[C@@H](CO)N(C(=O)Cc4ccccc4)[C@H]3C#N)cc2)c1	inactive
C[C@H](CO)N1C[C@H](C)[C@H](CN(C)C(=O)Nc2ccc(-c3cccs3)cc2)OCc2cnnn2CCCC1=O	inactive
CCc1cnc(N2[C@@H](C#N)[C@@H](c3ccc(C#CC(C)C)cc3)[C@@H]2CO)s1	inactive
O=C1/C(=C/c2ccccc2)SC(=S)N1CC(=O)N1CCCCC1c1cccnc1 (stereo unspecified)	inactive
C[C@H](CO)N1C[C@H](C)[C@@H](CN(C)Cc2ccc(-c3ccccc3)cc2)Oc2ccc(NC(=O)C3CC3)cc2CC1=O	inactive
N#C[C@H]1[C@@H](c2ccc(C#CC3CCCCC3)cc2)[C@@H](CO)N1S(=O)(=O)c1ccccc1	inactive
